# Source: PubChem
# Spn MK inh: blocks S. pneumoniae mevalonate kinase. purified MK, PK/LDH-coupled NADH absorbance 340 nm. inhibition, % at 10 µM. hit rate 0.48% among 65,000. AID 555;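 active = ranked among the strongest by inhibition in the single 10 µM screen, a fixed top-ranked set picked for dose follow-up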
# Abs 340nm: absorbance at 340 nm; fold change at 10 µM; compound absorbance at 340 nm, fold over control; 65,000 tested, under 10 active;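 active = at 10 µM dose, initial 340 nm absorbance at least 2 fold that of control wells; inactive = change under 2 fold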;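 note: initial absorbance extrapolated from kinetic A340 decline of NADH oxidation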
# Spn PMK inh: inhibitors of Streptococcus pneumoniae phosphomevalonate kinase; purified PMK, PK/LDH-coupled NADH absorbance 340 nm; inhibition, % at 10 µM; hit rate 0.49% among 65,000; AID 539;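 active = top-ranked compounds by inhibition in the single 10 µM screen, taking a fixed number of the strongest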;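 note: 0% = full reaction with DMSO carrier and 100% = background rate without enzyme reaction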
# NADH enzymes: blocks coupling enzymes of NAD/NADH assays | coupled PK/LDH NADH assays, four targets | IC50, µM (highest dose often 10 µM), for the others: at the highest dose inhibition | hit rate 0.02% among 65,000;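 active = single-dose screening hits from any of four coupled enzyme assays that gave an IC50 when retested across doses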;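 note: the DPM-DC format reads NADH fluorescence rather than 340 nm absorbance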
# Spn DPM-DC inh: blocks S. pneumoniae diphosphomevalonate decarboxylase | purified DPM-DC, PK/LDH coupled NADH fluorescence | calls only at 10 µM | hit rate 0.49% among 65,000 | AID 556;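 active = the 320 compounds with the highest percent inhibition in the single-dose primary screen, excluding strongly autofluorescent ones, cut at about 32% in these data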;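 note: kinetic rate of NADH fluorescence loss reporting ADP formed by the decarboxylase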
# Fluor 339 460: intrinsic fluorescence of library compounds, ex339/em460 – biochemical, MLSMR library, data from DPM-DC assay, artefact control, profiling panel; fluorescence fold increase at 10 µM; compound autofluorescence, ex339/em460 nm, NADH buffer; stronger effect = higher value; 1 = no-compound wells, NADH background; hit rate 5.5% among 65,000;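 active = at 10 µM, mean starting fluorescence two-fold or more over control wells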;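 note: signal is the first read of a kinetic run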
# An asterisk follows results filed as active; i = inactive; / = no result shown; + = active, no number. Most compounds without a hit are left out; they make up all but 6.3% or so of the library.
SMILES,Spn MK inh,Abs 340nm,Spn PMK inh,NADH enzymes,Spn DPM-DC inh,Fluor 339 460
CCN(CC)C(=O)CC(c1ccc(F)cc1)c1ccco1 (configuration not stated),0,1,0,0%,i,1.1
Cc1ccc(N2CC(c3nc4ccccc4[nH]3)CC2=O)c(C)c1 (configuration not stated),4,1,13,10%,i,1.1
Cc1ccc(-c2cc(-c3ccccc3Cl)c(C#N)c(N)n2)o1,15,1.1,0,8%,/,2.3*
CCOc1ccc(S(=O)(=O)NCc2ccco2)c2ccccc12,2,1,0,1%,i,1.1
CCOC(=O)c1cnc2c(C)cccc2c1NCc1ccco1,12,1.1,0,8%,i,1.4
CCOC(=O)C(C)n1ncn2cccc2c1=O (configuration not stated),9,0.97,16,8%,i,1.1
Cc1cccn2cc(-c3ccc(S(=O)(=O)N4CCOCC4)cc3)nc12,4,1.1,0,2%,/,2.2*
Cc1cc(=O)oc2ccc(OCC(=O)N3CCC(C)CC3)cc12,7,1,6,7%,+,1.8
CCOC(=O)c1c(NC(=O)c2nn(CC)cc2Br)sc(C)c1C,1,1.1,6,4%,/,3.5*
C=CCNC1=C(Cl)C(=O)N(c2ccccc2Cl)C1=O,2,1,16,6%,i,1.5
Cc1ccc2nc(-c3ccccn3)cc(C(=O)NC3CCN(C)CC3)c2c1,2,1.1,0,7%,i,3*
CCc1nn2cc(-c3ccccc3)nc2s1,10,1,5,7%,i,1.1
Cc1ccc2nc3c(cc(C(=O)NCc4ccccc4)c(=N)n3CCCn3ccnc3)c(=O)n2c1,0,1.1,6,3%,/,3.8*
O=C(CCn1c(=O)c2ccccc2n(Cc2cc(=O)n3ccccc3n2)c1=O)NCc1ccco1,0,1.1,14,5%,i,2.2*
CN1C(=O)c2oc3ccc(Br)cc3c(=O)c2C1c1ccncc1 (configuration not stated),6,1,16,8%,i,1
COc1ccccc1-c1nnc(NC(=O)OCC(C)C)s1,8,1,12,9%,i,1.4
COc1cc2c(cc1OC)C(c1ccc3c(c1)OCO3)C1=C(CC(C)(C)CC1=O)N2 (configuration not stated),5,1.1,17,11%,/,4.9*
CCCCN1c2ccccc2N(CCCO)c2cc(C)nnc21,0,1.1,3,1%,i,1.1
Cc1nn(-c2ccc(F)cc2)c2c1cc(C#N)c1nc3ccccc3n12,4,1,2,3%,/,2.5*
Cc1ccc2nc(-c3cccc(-c4nc5ccc(C)cc5o4)n3)oc2c1,0,1.1,24,10%,i,2.1*
COC(=O)c1nonc1NCn1nnc2ccccc21,7,0.98,29*,12%,i,1.1
CC(C)CCn1nnnc1C(c1ccc(F)cc1)N1CCN(C(=O)c2ccco2)CC1 (configuration not stated),0,1,26*,9%,i,1.1
N#Cc1cnc(SCCc2ccccc2)nc1N,0,1,14,3%,i,1.3
Nc1ccc(-c2nc3c(Cl)cc(N)cc3[nH]2)cc1,11,1.3,18,15%,/,4.9*
CC1=CC(c2ccccc2)n2nc(NS(=O)(=O)c3ccc(C)cc3)nc2N1 (configuration not stated),7,1.1,9,8%,/,2.2*
SMILES,Spn MK inh,Abs 340nm,Spn PMK inh,NADH enzymes,Spn DPM-DC inh,Fluor 339 460
CC(=O)Nn1cc2c(c1-c1ccccc1)c(=O)n(C)c(=O)n2C,1,1,7,7%,i,1.7
CC(C)CNC(=O)c1c(N)n(/N=C/c2cccnc2)c2nc3ccccc3nc12,7,1,4,6%,/,2.3*
Cc1cccc(NC(=O)c2sc3nc(-c4ccccc4)cn3c2C)n1,0,1,5,2%,i,1.2
Cc1ccccc1Cn1nc(C)c(NC(=O)c2cc3nc(-c4ccco4)cc(C(F)(F)F)n3n2)c1C,11,1.1,12,12%,i,1.8
CCOC(=O)C1=C(C)NC(=O)C1(NC(=O)c1cccnc1)C(F)(F)F (configuration not stated),0,1.1,0,0%,i,1.1
Cc1ccccc1-n1nnnc1SCc1csc(-c2ccccc2)n1,0,1,0,0%,i,1.1
c1ccc2[nH]c(-c3cscn3)nc2c1,4,0.97,3,2%,i,0.99
COCCN(CCOC)C(=O)c1cc2c(=O)n3ccccc3nc2s1,3,1.1,20,12%,/,4.9*
O=C(c1cc2nc(-c3ccccc3)cc(C(F)(F)F)n2n1)N1CCOCC1,3,1.1,3,2%,i,1.3
COc1cc(C(=O)N(Cc2cc3ccccc3[nH]c2=O)CC2CCCO2)cc(OC)c1OC (configuration not stated),9,1,14,9%,i,1.3
COc1ccc2c(c1)cc(C(=O)O)n2C,0,1,17,15%,i,2.5*
CCCCn1c(NC(=O)c2ccc(F)cc2)c(C#N)c2nc3ccccc3nc21,15,1,7,11%,/,5*
C=CCc1ccccc1OCCCCN1CCCC1,45*,1,9,6%,i,1
COc1ccc(CCN(Cc2cc3cc4c(cc3[nH]c2=O)OCO4)C(C)=O)cc1OC,10,1.1,13,16%,i,2.7*
CCN(CC)C(=O)C1CCCN(C/C(C)=C/c2ccccc2)C1 (configuration not stated),36,1.1,26*,21%,i,1.1
N#Cc1nc(-c2ccccc2Cl)oc1NCC1CCCO1 (configuration not stated),1,1.1,2,6%,i,1.7
Cc1ccc(C(c2nnnn2CC2CCCO2)N2CCN(C(=O)c3ccco3)CC2)cc1 (configuration not stated),0,0.97,32*,15%,i,0.83
CCN1CCN(CCCNC(=O)C2c3ccccc3C(=O)N(C)C2c2ccc(OC)cc2)CC1 (configuration not stated),3,1,0,2%,i,1
CCCOc1ccc(C2C(=O)N(C3CCCCC3)CC(=O)N2CCCOCC)cc1OC (configuration not stated),0,0.98,26*,9%,i,0.99
N#Cc1c(N)oc(-c2ccco2)c1-c1ccco1,0,1.1,10,5%,/,2.1*
Cc1ccccc1C(=O)Nc1cccc(NC(=O)Cn2cnc3c(=O)n(C)c(=O)n(C)c32)c1,9,1,3,5%,i,1.1
CCCCOC(=O)CSC1=C(C#N)C(c2ccccc2OC)C(C#N)C(=O)N1 (configuration not stated),78*,0.99,3,27%,i,1.1
CCOC(=O)CCc1nc2ccccc2[nH]c1=O,5,1.1,12,11%,i,2.2*
